Compound activity (PubChem BioAssay)
In the library only some 7.3% were active in any assay of this set; here they are far more common.
FLuc modulator: qHTS profiling assay for firefly luciferase inhibitor/activator using purifed enzyme and Km concentrations of substrates (counterscreen for miR-21 project); AID 588342, 2011; purified FLuc, Km substrates, luminescence inhibition; Luciferin 4-monooxygenase (Photinus pyralis), P08659; Potency, µM (doses to about 57.5 µM), for inactives: at the top dose activity change, negative = inhibition, actives largely listed as inhibitors; 360,000 compounds, 6.9% hits;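 further: plate controls were vehicle for no effect and reference inhibitor for full effect; nearly all actives have a fitted effect of over 55% in size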
Target sequence (P08659 whole entry, looked up): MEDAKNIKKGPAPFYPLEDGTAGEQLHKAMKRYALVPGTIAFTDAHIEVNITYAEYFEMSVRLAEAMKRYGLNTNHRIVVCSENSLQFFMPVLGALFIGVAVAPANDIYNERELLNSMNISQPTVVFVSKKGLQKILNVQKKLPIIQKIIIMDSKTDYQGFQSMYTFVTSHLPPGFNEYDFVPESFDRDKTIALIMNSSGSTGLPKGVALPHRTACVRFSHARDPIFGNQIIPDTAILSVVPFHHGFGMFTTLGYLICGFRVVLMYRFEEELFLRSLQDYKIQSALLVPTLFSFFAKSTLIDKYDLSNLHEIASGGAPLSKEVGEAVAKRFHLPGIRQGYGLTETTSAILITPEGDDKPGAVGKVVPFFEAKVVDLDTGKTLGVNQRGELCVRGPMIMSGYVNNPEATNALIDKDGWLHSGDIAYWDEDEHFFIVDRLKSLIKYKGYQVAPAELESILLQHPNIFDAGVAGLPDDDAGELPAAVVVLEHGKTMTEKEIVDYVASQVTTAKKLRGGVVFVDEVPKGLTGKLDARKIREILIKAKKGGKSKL
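Biochemical qHTS of compounds, final roughly 60 µM downward over six points, against 10 nM purified firefly luciferase using Km concentrations of substrates (10 uM D-luciferin, 10 uM ATP) in Tris acetate pH 7.5 buffer; luminescence output.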
KinaseGlo FLuc: Counterscreen for Luciferase (Kinase-Glo TM) Inhibition. Potency, µM (titrated, usually from 38.3 µM), inactives show at the highest dose activity change, negative = inhibition, usual class: inhibitors. 200,000 compounds, 0.28% hits. Kinase-Glo luciferase, ATP luminescence, 8 min. AID 1379, 2008; further: on the % scale 0 is the no-effect control and ±100 the full control effect; nearly all actives have a fitted effect of over 60% in size
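Recombinant Kinase-Glo luciferase, 10 uM ATP (linear range), luciferin; imidazole pH 7.2 / KCl / MgCl2 / Tween / BSA buffer; 8 min RT; luminescence.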
Rab9 promoter act: qHTS Assay for Rab9 Promoter Activators | 320,000 compounds, 2.8% hits | Potency, µM (titrated, usually from 9.22 µM), inactives show at the highest dose activation, negative = inhibition, hits mostly activators | Huh7 Rab9 promoter-luciferase reporter, luminescence, 24 h; further: % of control where 0% means no effect; nearly all actives have a fitted effect of over 60% in size
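Huh7 cells stably carrying a Rab9 promoter-luciferase reporter, 1500 cells per well in OP-MEM I with 10% FBS, treated with compound 24 hours at 37C. Luciferase activity read by luminescence after 10 minutes with Amplite reagent.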
SMN2 splice up: qHTS Assay for Enhancers of SMN2 Splice Variant Expression. HEK293 SMN2-luciferase splicing reporter, luminescence, 30-36 h. Potency, µM (series often up to 46.1 µM), for inactives: top-dose activity change, positive = activation, usual class: activators. 210,000 compounds, 2.8% hits; further: % of control where 0% means no effect; nearly all actives have a fitted effect of over 55% in size
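HEK293 cells carry an SMN2 […]–luciferase reporter in which exon 7 inclusion puts luciferase in frame. Cells were plated 10-12 h before compound addition, then incubated 30-36 h at 37C. ONE-Glo luminescence was read; sodium butyrate at 4.5 mM final served as control.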
NPC1 promoter act: qHTS Assay for NPC1 Promoter Activators | Huh7 NPC1 promoter luciferase reporter, 24 h | AID 485313, 2010 | 320,000 compounds, 2.4% hits | Potency, µM (highest dose often 9.22 µM), without a hit: top-dose activation, hits mostly activators; further: % of control where 0% means no effect; nearly all actives have a fitted effect of over 60% in size
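Luciferase expression driven by the NPC1 promoter was measured in stably transfected Huh7 cells after a 24 h compound incubation, using a luciferase reagent and a luminescence read.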
* marks the source's active call; other numbers are inactive results; ? = inconclusive; . = not tested or not shown; [ ] = remark or other dose. The call rests on the fitted dose curve; in most records, active means well fitted curve in the direction sought with a large enough effect; inconclusive means small, poorly fitted or top-dose-only effect, or another doubt; inactive means no such curve, though single readings can be large; an effect the other way counts as inactive or inconclusive. Potency means the concentration at half of the fitted maximal effect.

SMILES | FLuc modulator | KinaseGlo FLuc | Rab9 promoter act | SMN2 splice up | NPC1 promoter act
Cc1occc1-c1nc(-c2ccncc2)no1 | ? | -23% | 10% | ? | 13%
COC(=O)c1ccc2c(=O)[nH]c(CCl)nc2c1 | -12% | -3% | -1% | -7% | -11%
S=C(NCCc1ccccn1)NC1CCCCC1 | ? | 0% | ? | 11µM* | ?
COc1ccc(C(=O)Nc2ccc3oc(-c4ccc(F)cc4Cl)nc3c2)cc1 | -11% | . | . | . | .
Cc1sc(NC(=O)C2CCCCC2C(=O)O)c(C(N)=O)c1-c1ccccc1 (stereo not given) | 3.4µM* | -1% | 3.5µM* | -24% | 1.6µM*
COCCn1c(C)cc(O)c(C(c2ccccc2)N2CCN(C)CC2)c1=O (stereo not given) | -6% | . | . | . | .
Cc1ccc(/C=C/c2nc3ccccc3[nH]2)cc1 | 0.076µM* | . | . | . | .
CCOc1ccc(-c2cc(C(=O)NCCCN3CCOCC3)c3ccccc3n2)cc1 | 8.5µM* | . | 1% | . | 15%
CN(C)CCCOC(=O)c1sc2ccccc2c1Cl | 24µM* | -2% | 0% | . | -8%
Cc1ccc(C(=O)OCc2cc3ccccc3[nH]c2=O)cc1 | 3% | -1% | -5% | 17% | 0%
Cc1ccc(SC(C)c2nc(-c3ccncc3)no2)cc1 (stereo not given) | -3% | 1% | -5% | -45% | 1%
CCCc1cc2c(=O)c(-c3ccc4c(c3)OCCO4)coc2cc1OS(C)(=O)=O | 5.4µM* | 5% | 3.2µM* | ? | ?
CCc1ccc(Nc2cc(C(=O)NCCCN3CCOCC3)c3ccccc3n2)cc1 | 19µM* | -4% | 7% | -6% | -1%
COc1ccc(Nc2c(-c3ccc(C)o3)nc3ccc(Cl)cn23)cc1 | 4% | . | . | 13% | .
COc1ccc(CNC(=O)Cc2c(C)c3cc4c(C)coc4c(C)c3oc2=O)cc1OC | 2% | . | . | -3% | .
Cc1ccc(NC(=O)COc2ccc3oc4c(c3c2)CCCC4)nc1 | 10%[2.3 µM] | -5% | -1% | 0% | 0%
COc1ccc2nc3oc(C(=O)N4CCCCC4)cc3cc2c1 | 6.7µM* | 1% | 2.8µM* | 14µM* | 3.2µM*
C/C(=N\OCc1nc2ccccc2c(=O)n1/N=C/c1cc([N+](=O)[O-])ccc1O)c1ccccc1 | 24µM* | . | 13% | . | 16%
Cc1ccc(NC(=O)CN2C(=O)CCn3nc(-c4cccn4C)cc32)c(Cl)c1 | -6% | . | . | . | .
Cc1ccc(-c2nnc(SCC(=O)N3CCCC3)o2)cc1 | 24µM* | 10% | ? | 14µM* | ?
COc1cc2nc(SCc3ccc(C)cc3)n3nc(CCn4nc(C)cc4C)nc3c2cc1OC | 4% | . | . | -1% | .
CCOC(=O)c1c(C)[nH]c(CCC(=O)NCc2cccc(OC)c2)c1C | -6% | . | . | . | .
O=C(CCN1C(=O)/C(=C/c2ccccc2Cl)SC1=S)N1CCCC1 | 27µM* | . | -27% | . | -22%
CC(C)Oc1ccc(CNC(=O)C2CCN(Cc3cc4ccccc4n3Cc3ccccc3)CC2)cc1 | -5% | . | . | . | .
COc1ccc(C(=O)N2CC(=O)Nc3ccc(C)cc3C2c2ccccc2)c(OC)c1 (stereo not given) | -11% | . | . | 18% | .
SMILES | FLuc modulator | KinaseGlo FLuc | Rab9 promoter act | SMN2 splice up | NPC1 promoter act
C=CCNC(=O)C1CCN(c2nc(C)cc(-c3ccccc3)n2)CC1 | 19µM* | 1% | 3.5µM* | 8.9µM* | 3.5µM*
O=C(NCc1cccs1)c1ccc(Cn2c(SCc3ccc(F)cc3)nc3cccnc32)cc1 | 5.4µM* | . | . | . | .
CC(=O)c1ccccc1NC(=O)c1ccc(N2CCCC2=O)cc1 | 7.6µM* | . | ? | . | 27%
COc1ccc2c(C)c(CC(=O)NCc3ccccc3Cl)c(=O)oc2c1OC | -7% | . | . | -1% | .
COc1ccc(/C=C2\NC(=O)C(C=NCc3ccccc3)=C2O)cc1 | ? | -7% | 6% | 8% | 3%
Cc1cccc(NC(=O)c2ccoc2C)n1 | ? | ? | 27% | 18µM* | 18%
CNC(=O)c1ccc(NC(=O)c2ccc3c(=O)n4c(nc3c2)CCC4)cc1 | -10% | . | 1% | . | -2%
O=C(O)CCCN1CCCCC1 | . | -8%[7.66 µM] | . | ? | .
CCCCCC/C=C1\CC(C(=O)OCC)Oc2ccccc21 (stereo not given) (tested in a mixture with another compound) | . | 2%[39.9 µM] | . | . | .
CCc1ccc(N=Nc2ccc(O)c3[nH]cnc23)cc1 | ? | . | -7% | . | ?
COc1cccc(/C=C/C(=O)Nc2ccc3[nH]c(=O)[nH]c3c2)c1 | 9.5µM* | 1% | 15% | ? | -1%
COc1ccc(C(=O)O/N=C2\CCS(=O)(=O)c3sccc32)cc1 | 1.9µM* | 4% | -4% | . | -4%
CCOc1ccccc1NC1=C(Cl)C(=O)N(c2ccc(OC)cc2)C1=O | 0% | 3% | -4% | 12% | 3%
CC(=O)Oc1ccc(C2OC(=O)c3ccccc3N2C(C)=O)cc1 (stereo not given) | 0% | -6% | -1% | 1% | -1%
COc1ccc(NC(=O)CCNS(=O)(=O)c2cccc3nsnc23)cc1Cl | -2% | . | . | 4% | .
CCOC(=O)c1cccc(C(=O)Nc2nc3ccc(OC)cc3s2)n1 | 0.48µM* | -2% | 1.6µM* | 11µM* | 2.2µM*
O=C(Nc1ccc(OC(F)(F)F)cc1)c1n[nH]c(Cn2cncn2)n1 | 12µM* | 0% | 0% | 3% | -2%
c1ccc(-c2nc(NCc3ccco3)c3ccccc3n2)nc1 | -2% | -2% | 3% | -10% | -1%
COCCn1c(C)cc(C2=NNC(=NC3CC3)SC2)c1C | 0.24µM* | 7.1µM* | -37% | -103% | -42%
O=C(N/N=C\c1ccc2c(c1)OCO2)c1ccco1 | 8.5µM* | . | 1.8µM* | . | 3.2µM*
COc1ccc(Cl)cc1-n1cc(-c2ccccc2)nc1SCC(=O)Nc1ccc(C)cc1 | -2% | . | . | . | .
COc1cccc(/C=C2\SC(=S)N(CCC(=O)Nc3ccc(O)cc3)C2=O)c1 | ? | . | 1% | . | 0%
C/C(=C\C(=O)c1ccc(F)cc1)Nc1ccc(N2CCOCC2)cc1 | 1% | -2% | -10% | -25% | 1%
COC(=O)c1cc(C(=O)Nc2nc3ccccc3[nH]2)cc([N+](=O)[O-])c1 | 4.8µM* | . | 4% | . | 17%
Cc1ccc(N=Cc2ccc(N(C)C)cc2)cc1C | 0.95µM* | 0% | -2% | -6% | -3%
CCCCC[C@H](O)/C=C/[C@H]1OC(O)C[C@H](O)[C@@H]1C/C=C\CCCC(=O)O (stereo not given in full) | . | 3% | . | 12% | .
CCOC(=O)c1ccc(NCc2nc3ccccc3[nH]2)cc1 | 21µM* | -9% | ? | 3% | ?
CCOc1ccc(CNCc2c(C(=O)O)n(Cc3ccccc3C)c3cc(OC)ccc23)cc1OC | -8% | . | . | . | .
